# PubChem BioAssay (NCI)
# Compounds without any hit were thinned out: in the full panel of roughly 79,000, 15% have a hit. Unmarked numbers belong to inactive results. Calls of active or inactive are those of the source. No stated cut-off is given here; in the data, active means growth inhibition above about 70%; inactive means the rest.
# Assay: NCI Yeast Anticancer Drug Screen. Data for the rad50 strain (AID 155);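 further: 0% = growth of vehicle-only cultures of the same strain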
# Details: S. cerevisiae rad50 strain growth inhibition; at 50.0 µM; active compounds read high
# How it was run: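 Inhibition values express reduced yeast growth in compound-treated cultures relative to vehicle-treated controls.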
row,Compound,growth inhibition
1,O=C(O)c1cccc(S(=O)(=O)NN2C(=O)CSC2c2ccccc2Cl)c1 (stereo not given),28.5%
2,CCCCn1cccc1,33.2%
3,Cc1cc2nnc(-c3cccc([N+](=O)[O-])c3)n2c2nnnn12,25%
4,O=C(CNc1ccc(Cl)cc1Cl)NC1C=Cc2ccc(S(=O)(=O)Nc3ccc(Cl)cc3Cl)cc2C1=O (stereo not given),34.5%
5,CC1CCC(NC(=O)NCCCl)c2ccccc21 (stereo not given),-7.05%
6,COc1cccc(/C=C(\C#N)C(=O)c2ccccc2)c1,4.4%
7,O=C(c1ccccc1)C(c1ccccc1)C1(O)C(=O)Nc2ccc(Br)cc21 (stereo not given),0.9%
8,CC1=C(C)C(N(C)C)CS(=O)(=O)O1 (stereo not given),6.35%
9,O=C1CCC2c3ccccc3NCN12 (stereo not given),7.05%
10,CC1(C)C2CCC1(CC(=O)O)C(O)C2=O (stereo not given),-13.3%
11,CCN(CC)CCOC(=O)Cc1cccc2c(=O)cc(-c3ccc(OC)cc3)oc12,50.4%
12,O=C1C=C(c2ccccc2)C(c2ccccc2)=C1,23.6%
13,COC(=O)c1cc(Cl)ccc1NC(=O)C1CCCCC1,4.75%
14,CN(CC(=O)c1ccc(Cl)cc1)Cc1ccccc1,-1.45%
15,CS(=O)(=O)c1c(N)c2nc(Cl)cn2c2nc3ccccc3nc12,-11.4%
16,O=c1cc(C(Br)(Br)Br)[nH]c2ccccc12,19.4%
17,NS(=O)(=O)N1CN(S(N)(=O)=O)CN(S(N)(=O)=O)C1,-3.4%
18,CC(C)N1C(=O)NC(=O)C12CCN(Cc1ccccc1)CC2,-1.5%
19,Cc1cc(O)c(C(c2cccnc2)c2c(O)cc(C)[nH]c2=O)c(=O)[nH]1,1.95%
20,COc1ccc(NS(=O)(=O)c2ccc(N=Cc3c4ccccc4nc4ccccc34)cc2)nn1,96.8% (active)

row,Compound,growth inhibition
1,Cc1cc(C)cc(N=Nc2c(N)nc(N)[nH]c2=O)c1,4.85%
2,CCOC(=O)c1ccc(NCc2ccc3nc(OC)c(OC)nc3c2)cc1,-5.7%
3,CC(c1ccccc1)C(C)(C)O (stereo not given),10.2%
4,CCC(C)CC(O)CC(C)C (stereo not given),13.9%
5,[CH3][Sn]([CH3])([O]C(=O)c1ccc2c(c1)OCO2)[O]C(=O)c1ccc2c(c1)OCO2,-0.15%
6,CN(C)c1ccc(/C=C(/NC(=O)c2ccccc2)C(N)=O)cc1,13.9%
7,Cc1ccc(C(=O)OC(C)C)cc1N=NN(C)C,32.4%
8,CSc1nn(C)c2cc(C)c3ccccc3[n+]12,20.4%
9,O=C1OCCc2c1[nH]c1ccccc21,12.9%
10,CC(C)(O)C(O)(c1ccccc1)c1ccccc1,2.65%
11,C/C(=N/O)c1ccc[nH]1,-3.6%
12,CCCCCC(C/C=N/N(C)C)C(O)(C(F)(F)F)C(F)(F)F (stereo not given),1.35%
13,O=S(=O)(N/N=C/c1ccc(Cl)c(Cl)c1)c1ccccc1,18.9%
14,COC(=O)CC1(C(=O)OC)Nc2ccc(Cl)cc2C(=O)O1 (stereo not given),-2.55%
15,CCCCOC(=O)C(C)OC(=O)OC (stereo not given),-21.1%
16,CCCCOC(=O)c1ccc(NC(=O)CCCN(CC)CC)cc1,5.5%
17,CS(=O)(=O)OCCC(O)COS(C)(=O)=O (stereo not given),-7.55%
18,Cc1ccc(O)c(C(=O)CCCC(=O)c2cc(C)ccc2O)c1,-4.6%
19,COc1ccc(-c2cc(=O)c3c(OC)cccc3o2)c(OC)c1OC,-8.9%
20,N/N=C(\C(=O)Nc1ccc(Cl)cc1Cl)C(c1cnc2ccccc2n1)[N+](=O)[O-] (stereo not given),12.5%
